Results as given in PubChem BioAssay.

biological target: Torsin-1A (Homo sapiens) (UniProt O14656); assay: small-molecule binders of mutant TOR1A in lysate, primary screen, cell lysate, small-molecule microarray, COS7 lysate, 635/667 nm fluorescence (AID 1150); details: COS7 hTOR1A mutant lysate, 635 nm fluorescence, higher = more signal;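 also: score pools 667 nm emission and signal to noise measuring lysate protein binding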
Sequence (O14656 whole entry, looked up): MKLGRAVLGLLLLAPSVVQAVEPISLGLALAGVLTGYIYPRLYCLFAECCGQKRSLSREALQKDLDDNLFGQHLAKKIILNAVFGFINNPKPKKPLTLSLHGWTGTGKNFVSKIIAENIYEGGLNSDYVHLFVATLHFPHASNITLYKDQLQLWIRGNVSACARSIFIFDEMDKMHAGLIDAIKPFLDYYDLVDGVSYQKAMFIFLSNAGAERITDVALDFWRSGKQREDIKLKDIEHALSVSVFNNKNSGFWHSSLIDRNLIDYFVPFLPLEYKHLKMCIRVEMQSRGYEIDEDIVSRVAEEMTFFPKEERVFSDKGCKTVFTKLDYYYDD

`C=C(CCCC)/C(=C/C[C@H](OC(C)=O)c1ccc(OCCO)cc1)c1cc(C(=O)OC)ccc1OC` was tested. Which composite z-score did it give?
The composite z-score was 0.886.

For `COc1ccc([Si](C)(C)[C@H]2[C@H](CC(=O)N3CCC[C@H]3CO)O[C@@]3(C(=O)N(Cc4ccc(N5CCC5=O)cc4)c4ccccc43)[C@@H]2C)cc1`, which composite z-score is on record?
The composite z-score was 0.43.

How did the composite z-score turn out when `[N-]=[N+]=NCc1ccccc1[C@@H]1OC(c2ccc(OCCCO)cc2)=N[C@]1(Cc1ccccc1N=[N+]=[N-])C(=O)NCCN1CCOCC1` was run?
Its composite z-score is 1.01.

`O=C1C[C@@](C(=O)NCC(F)(F)F)(c2ccc([N+](=O)[O-])cc2)[C@@H](c2ccc(CO)cc2)N1CC12CC3CC(CC(C3)C1)C2` was tested. Which composite z-score did it give?
Its composite z-score is 0.397.

test system: Sonic hedgehog protein (Shh); assay: small-molecule binders of Shh protein, primary screen, biochemical, small-molecule microarray, 635/667 nm fluorescence (AID 1151); details: small-molecule microarray binding, 635 nm fluorescence; higher = more signal;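 also: Shh protein binding to compounds spotted on small-molecule microarray slides; score combines spot fluorescence intensity with signal-to-noise across triplicate slides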

With `C=CCC(OC(C)=O)[C@@H]1[C@@H](N(Cc2cc3ccccc3o2)C(=O)c2ccc(-c3ccccc3)cc2)c2cc(OCCCO)ccc2N1C(=O)Cc1ccc(OC)cc1` (stereo partly specified) as the compound, how does the composite z-score read?
The composite z-score was 0.366.

For `COCC(=C=CC[C@@H](O)c1ccc(OCCO)cc1)CCO`, which composite z-score is on record?
Its composite z-score is 1.59.

`CC(C)(C)OC(=O)CC[C@]12N=C(c3ccc(OCCCO)cc3)O[C@H]1c1ccccc1N(Cc1ccccc1)C2=O` was tested. Which composite z-score did it give?
Its composite z-score is 1.12.

Which composite z-score does the source give for `O=C1OCCC/C=C\[C@H]2OC34C=CCN(c5ccc6ccccc6c5)C(=O)[C@H]3N(CCCO)C(=O)[C@@H]4C12` (stereo partly specified) here?
Its composite z-score is -0.339.

`C=C/C=C/[C@@H]1C(=C)CN([C@@H](Cc2ccccc2)C(=O)OC)[C@H]1[C@@H](O)Cc1ccccc1` was tested. Which composite z-score did it give?
Its composite z-score is 0.949.

How did the composite z-score turn out when `O=C1NC(=O)C2C1C=CC(C(O)c1ccccn1)N2Nc1ccc(Cl)cc1Cl` (stereo unspecified) was run?
Its composite z-score is -0.517.

With `CC(C)C[C@@H]1NC(=O)CNC(=O)[C@@]23C(=O)N[C@@H](Cc4ccccc4)C2[C@H](C)[C@@]2(C)O[C@H]2C3/C=C/C/C=C\CNC1=O` (stereo partly specified) as the compound, how does the composite z-score read?
The composite z-score was 1.5.
